# An excerpt weighted towards active compounds, which were near 3.7% of everything screened.
# MazEF act – activators of E. coli MazEF toxin-antitoxin RNase, primary screen, biochemical, fluorescence, uHTS; Endoribonuclease toxin MazF (Escherichia coli (strain K12)), P0AE70; activation, % at 20 µM; hit rate 0.32% among 350,000; FAM/BHQ RNA-DNA oligo cleavage fluorescence, 5 h; in the data active = activation above about 50%
# Target sequence (P0AE70 whole entry, looked up): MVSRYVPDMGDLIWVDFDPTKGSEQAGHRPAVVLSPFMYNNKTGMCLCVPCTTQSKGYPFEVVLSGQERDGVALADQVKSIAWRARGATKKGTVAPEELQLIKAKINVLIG
# Anthrax LF inh2 – Bacillus anthracis LF protease inhibitors, primary screen, biochemical, multiplex microsphere, MLPCN library | multiplex microsphere protease cleavage assay | inhibition, % at 10 µM | hit rate 0.12% among 360,000 | AID 588501, 2011; also: plate controls were buffer without enzyme for full effect and enzyme alone for no effect
# BoNT-F LC inh – BoNT/F light chain protease inhibitors, primary screen, biochemical, flow cytometry, MLPCN library. inhibition, % at 10 µM. hit rate 0.22% among 360,000. Multiplex microsphere protease cleavage assay. Botulinum neurotoxin type F light chain protease (Clostridium botulinum); in the data active = inhibition above about 35%, passing the limit was not always enough; inconclusive = no clear call, values can overlap the other calls; also: plate controls were buffer without enzyme for full effect and enzyme alone for no effect
# Bead autofluor – flagged as autofluorescent in microsphere protease counterscreen; compound autofluorescence counterscreen, microsphere flow cytometry; hits give high values; fluorescence intensity (concentration not given with the values); hit rate 3.1% among 360,000; in the data active = fluorescence intensity above about 16000; inconclusive = no clear call, values can overlap the other calls
# BoNT-A LC inh2 – BoNT/A light chain protease inhibitors, primary screen, biochemical, flow cytometry, MLPCN library; Botulinum neurotoxin type A light chain protease (Clostridium botulinum A str. ATCC 3502); multiplex microsphere protease substrate cleavage; inhibition, % at 10 µM; hit rate 0.17% among 360,000; also: plate controls were buffer without enzyme for full effect and enzyme alone for no effect
# Starred values were filed as active, the others as inactive; ? = inconclusive; / = no result shown; + = active, no number. Rule as the data show it, unless noted: active = inhibition above about 30%; inconclusive = no clear call, values can overlap the other calls; inactive = below that.
SMILES,MazEF act,Anthrax LF inh2,BoNT-F LC inh,Bead autofluor,BoNT-A LC inh2
Cc1sc2c(c1C)C(c1ccc(C(C)(C)C)cc1)=NCC(=O)N2CC(=O)Nc1nccs1,-2.7,-2.2,-3.2,22414*,-1.3
O=C(Cc1ccccc1)Nc1ccc2c(c1)C(=O)N(CC1CCCO1)C2=O (centres undefined),9.3,1.4,0.2,2195,0.3
CC1CCN(C(=O)c2[nH]cnc2C(=O)Nc2ccccc2F)CC1,-10.6,-7.1,-2.1,3485,-0.1
O=C1Nc2ccc(Br)cc2C12NNc1ccccc1O2 (centres undefined),83.7*,-0.1,-2.9,4049,-0.1
CC(C)C(NC(=O)c1ccc(S(=O)(=O)N2CCOCC2)cc1)c1nc2ccccc2[nH]1 (centres undefined),-5.7,-2.9,-3.2,22568*,-0.5
COC(=O)c1ccc(NC(=O)COc2ccc(S(=O)(=O)N3CCCCC3)cc2)cc1,-5.7,2.5,1.9,23051*,2.1
CC[C@]12c3[nH]c4cc(CCC(=O)N(C)C)ccc4c3CCN1C(=O)[C@@H](CC(=O)NC/C=C(\C)CCC=C(C)C)C[C@@H]2C(=O)N1CCN(C(=O)c2ccco2)CC1,5.4,-10.4,-7.2,4116,-0.8
Nc1c(C(=O)C2CC2)sc2nc(-c3cccs3)cc(C(F)(F)F)c12,+,16.2,13.8,4416,20.0
COc1ccc(N2CC(C(=O)NCCc3ccc(OC)c(OC)c3)CC2=O)cc1 (centres undefined),4.0,-3.8,-5.4,22233*,-0.1
CCc1nc(SCCO)c2oc3ccccc3c2n1,3.8,-2.8,-4.9,2822,-0.4
CCOC(=O)c1cccnc1SCc1cc(=O)n2ccccc2n1,-0.3,0.9,-2.1,7574,0.8
CCOC(=O)c1cnc(-n2nc(C)cc2C)nc1N1CC(C)OC(C)C1 (centres undefined),-1.4,-1.6,0.8,21874*,2.9
O=C(CN1C(=O)c2ccccc2S1(=O)=O)Nc1cc(S(=O)(=O)N2CCCCC2)ccc1Cl,-5.8,-1.8,-1.7,4872,0.5
Cc1ccc(S(=O)(=O)NCC(=O)OC(C)C(=O)c2ccccc2)cc1 (centres undefined),2.9,0.4,-0.8,4655,-0.3
COc1ccccc1-n1cnnc1SCC(=O)NC1CCCC1,0.7,-3.9,2.5,2874,0.1
COc1cccc(C(=O)C2CN(c3ccccc3)CC2c2ccc(Cl)cc2)c1 (centres undefined),-9.7,-3.5,-5.1,21602*,-1.6
CC(=O)Nc1ccc(NC(=O)C(C)OC(=O)CCc2c[nH]c3ccccc23)cc1 (centres undefined),9.0,1.4,-10.5,5922,-0.2
COC1CC(NC(C)=O)C(OC(=O)c2ccccc2)C(CBr)O1 (centres undefined),5.6,1.0,-3.6,3801,0.3
CCOC(=O)c1c(NC(=O)CC(C)C)sc(C(C)=O)c1C,-4.4,-14.5,3.4,10606,-0.4
CCc1nc2c(OCc3ccccc3C)cccn2c1N(C)C(=O)C(C)C,/,1.7,2.0,2881,0.2
O=C(O)c1cccc(S(=O)(=O)Nc2ccc3c(c2)OCO3)c1,4.1,0.2,2.5,21051*,?
CC(=O)c1ccc(-n2c(C)ccc2-c2ccccc2)cc1,-5.0,-5.8,-2.2,23002*,1.1
COc1ccc(CCNC(=O)CSCc2n[nH]c(=O)[nH]2)cc1OC,-3.8,-1.7,0.7,20702*,?
O=C1N/C(=C/c2cccs2)C(=O)N1Cc1ccccc1F,0.6,-0.2,-3.0,2291,0.0
CS(=O)(=O)Nc1ccc2c(c1)[C@@H]1C[C@@H](CC(=O)NCc3cccnc3)O[C@H](CO)[C@@H]1O2,2.0,0.5,-7.9,2767,0.2
SMILES,MazEF act,Anthrax LF inh2,BoNT-F LC inh,Bead autofluor,BoNT-A LC inh2
CC(=O)NC1(C(F)(F)F)N=C(c2ccccc2)NC1=O (centres undefined),1.1,0.8,-3.7,2294,1.2
O=C1N=C(N2CCCC2)S/C1=C\C=C\c1ccccc1,-7.8,2.9,40.8*,4230,4.5
O/N=C(/CCc1ccccc1)C1(O)CCCCC1,-3.1,1.8,5.3,7896,0.9
COc1ccc(OC)c(N(CC(N)=O)S(=O)(=O)c2ccc(OC)c(OC)c2)c1,-1.2,-1.2,-0.1,20080*,0.2
CC(Oc1ccc(Cl)cc1Cl)c1nc(-c2ccc(NC(=O)c3ccncc3)cc2)no1 (centres undefined),-8.3,-1.9,-5.5,21041*,-2.4
CC1C(c2ccccc2)N(C)C(c2ccccc2)CC1(O)c1ccccc1 (centres undefined),-4.1,-6.3,-6.8,17483*,-5.7
COCCNC(=O)c1cccc2c(-c3cnn(C)c3)coc12,/,1.4,-3.2,3930,0.3
CC(=O)NC(=S)Nc1ccccc1C(=O)Nc1ccccc1,-2.9,-4.1,-2.7,2507,-0.7
Clc1cccc(-c2cccc3nccn23)c1Cl,/,-0.1,-0.7,3658,0.3
CC12CN(NC(=O)c3ccccc3F)C3(C#N)CC1CCC23C (centres undefined),9.3,-3.1,-5.9,4231,-0.7
COc1ccc(CCN(Cc2cc3cccc(C)c3[nH]c2=O)C(=O)NC2CCCCC2)cc1OC,4.8,1.3,-0.8,23128*,0.5
CCCC1=C(C(=O)OCC)C2(C(=O)Nc3ccccc32)C(C#N)=C(N)O1 (centres undefined),6.8,-0.3,-1.0,22790*,-0.6
CCOC(=O)c1c(C)[nH]c(C(=O)OCC(=O)Nc2cc(Cl)ccc2OC)c1C,5.5,-4.9,-5.4,16877*,-2.6
COc1ccc(NC(=O)C(=O)N/N=C\c2ccc(CNC(=O)C(=O)Nc3ccc(C)c(C)c3)o2)c(OC)c1,-38.4,/,/,/,/
COC(=O)c1ccccc1Nc1ccnc(Cl)n1,-6.8,-5.4,-0.1,5798,0.5
COc1cc(NS(=O)(=O)c2ccc(NC(=O)c3ccco3)cc2)nc(OC)n1,-12.2,-4.2,-7.3,17434*,-5.6
COc1ccc(CN2CCCC(C(=O)c3ccc(Cl)cc3)C2)c(O)c1 (centres undefined),7.4,3.5,34.9*,3167,5.3
Cc1cc2nc(-c3ccco3)c(Cc3cccc(Cl)c3)n2c(C)c1Br,/,-2.2,-15.5,7616,1.0
CC1Oc2ccccc2N(CC(=O)N2CCCCC2)C1=O (centres undefined),-8.9,1.4,3.1,3603,2.2
CCOC(=O)NCc1ccc2[nH]c(C)cc2c1,1.3,16.2,-19.6,3699,25.1
O=C(c1ccc(=O)[nH]n1)N1CCN(S(=O)(=O)c2ccc(C(F)(F)F)cc2)CC1,0.6,-2.9,0.6,6246,-3.7
Cc1nn(CCC(=O)NNC(=S)Nc2cccc(Cl)c2)c(C)c1[N+](=O)[O-],-7.7,2.6,-4.7,20563*,-1.8
COc1ccc(NC(=O)CSc2nc(C)c3c(c2C#N)CCCC3)cc1,-2.5,-0.5,-2.0,21814*,0.0
O=C(Nc1ccccc1C(F)(F)F)c1cc(S(=O)(=O)N2CCC3(CC2)OCCO3)ccc1F,-0.9,-1.0,-1.4,23758*,-0.9
O=C(O)c1ccc(CN2C[C@@H](CO)O[C@@H](n3cnc4c(N5CCOCC5)ncnc43)C2)cc1,/,2.2,-2.8,3854,0.0
